# In the library only some 2.9% were active in any assay of this set; here they are far more common.
# PP1 counter – blocks human PP1-alpha phosphatase, a PP5 counter-screen; P62136; purified PP1alpha, OMFP fluorescence; inhibition, % at 6.7 µM; hit rate 0.9% among 320,000; AID 2235;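 active means inhibition above the mean inhibition of all tested compounds plus 3 SD, computed separately for each screening campaign, cut at about 15% in these data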
# NadD inh – inhibitors of Staphylococcus aureus NadD; hit rate 0.78% among 360,000; purified NadD enzyme, colorimetric absorbance read-out; AID 602399; inhibition, % at 20 µM; in the data active means inhibition above about 26%
# GRK2 inh – human GRK2 inhibition via aptamer displacement; inhibition of aptamer binding, % at 10 µM; P25098; bead flow cytometry, FAM-aptamer displacement from GRK2; hit rate 0.59% among 330,000;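 active means inhibition of aptamer binding above 40%, roughly 3 SD of noise, on plates passing a quality check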;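 further: median bead fluorescence of bound FAM aptamer so fluorescent compounds give negative values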
# Target sequence (P25098 whole entry, looked up): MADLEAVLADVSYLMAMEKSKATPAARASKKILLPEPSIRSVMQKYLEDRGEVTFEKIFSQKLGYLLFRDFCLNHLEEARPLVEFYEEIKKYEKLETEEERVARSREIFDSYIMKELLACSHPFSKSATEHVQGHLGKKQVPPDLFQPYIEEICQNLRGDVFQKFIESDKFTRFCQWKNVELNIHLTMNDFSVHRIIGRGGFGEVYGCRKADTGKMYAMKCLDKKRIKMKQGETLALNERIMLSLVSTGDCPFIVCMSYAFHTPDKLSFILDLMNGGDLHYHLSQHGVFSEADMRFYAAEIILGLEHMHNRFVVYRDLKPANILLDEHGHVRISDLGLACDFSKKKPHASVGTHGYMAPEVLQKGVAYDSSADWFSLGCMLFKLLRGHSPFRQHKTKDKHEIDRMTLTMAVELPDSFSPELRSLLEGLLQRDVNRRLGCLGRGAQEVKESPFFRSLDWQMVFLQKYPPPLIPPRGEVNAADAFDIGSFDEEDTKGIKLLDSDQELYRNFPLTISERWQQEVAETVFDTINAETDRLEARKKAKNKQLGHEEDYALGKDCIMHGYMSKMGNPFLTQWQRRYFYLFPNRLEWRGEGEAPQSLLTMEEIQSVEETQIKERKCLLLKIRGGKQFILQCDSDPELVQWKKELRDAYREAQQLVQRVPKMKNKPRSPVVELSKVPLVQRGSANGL
# Exocytosis inh – lytic granule exocytosis inhibition; TALL-104 LAMP-1 surface exposure, flow cytometry; cells stimulated with thapsigargin and PMA; hit rate 0.66% among 360,000; inhibition, % at 10 µM;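 active means inhibition above about 55%, limit read from the data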
# Beta2AR agonist – human beta-2 adrenergic receptor agonism by FAP; AID 504454; Am2.2-beta2AR cells, FAP receptor internalization, flow cytometry; response, % (concentration not given with the values); P07550; hit rate 0.43% among 340,000;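 active means response above a set limit, near 3 SD of response in nonfluorescent compounds, cut at about 42% in these data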
# Exocytosis CP01 – blocks lytic granule exocytosis; shares compounds with Exocytosis inh; inhibition, % at 10 µM; TALL-104 cells, LAMP-1 externalization, flow cytometry; stimulated with PMA plus thapsigargin; hit rate 11% among 1,500; in the data active means inhibition above about 60%;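 further: 0% = stimulated vehicle wells and 100% = unstimulated wells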
# * marks the source's active call; other numbers are inactive results; nt = not tested or not shown.
SMILES,PP1 counter,NadD inh,GRK2 inh,Exocytosis inh,Beta2AR agonist,Exocytosis CP01
COc1cc(CCC(=O)Nc2ncc(C)s2)cc(OC)c1OC,-1,-1,0,-4,-9,nt
Cc1cc(C)cc(NC(=S)NCC2CCN(C(C)c3ccccc3)C2)c1 (centres undefined),-2,-8,0,1,3,nt
OCC1(CCc2ccccc2)CCN(C/C=C/c2ccccc2)CC1,1,-2,0,57*,-8,-12
Cc1ccc(-n2c(CCc3ccccc3)nnc2SCC(=O)NCc2ccccc2)cc1C,6,2,0,68*,0,13
O=C1OC(c2ccccc2)(c2cc(Br)ccc2O)c2ccccc21 (centres undefined),nt,0,nt,103*,15,99*
CCCCN(CCCNC(=O)CN1C(=O)COc2ccc(S(=O)(=O)N3CCC(C)CC3)cc21)Cc1ccccc1,2,-9,0,60*,9,-4
CCOc1ccc2c(c1)nc(SCC(=O)c1ccc(Br)s1)n2C,-3,-4,0,103*,-15,-5
COc1ccc(F)cc1-c1cc(C(=O)NCc2ccc(C(F)(F)F)cc2)[nH]n1,nt,-3,nt,73*,nt,36
C=C1CCC[C@]2(C)C[C@H]3OC(=O)C(CNCCN(CC)CC)[C@H]3CC12 (some centres undefined),-5,-12,0,32,-2,nt
CN(C(=O)c1cccc(NC(=O)Cc2ccc(NC(=O)C3CCN(C(=O)C4CCC4)CC3)cc2)c1)C1CCCCC1,nt,10,nt,58*,-5,-13
CCOC(=O)C1(CCOc2ccccc2)CCN(Cc2ccc(O)c(OCC)c2)CC1,-1,-6,0,81*,12,-3
CCn1c(COc2ccccc2)nnc1SCC(=O)Nc1ccc(N2CCOCC2)cc1,4,-5,0,-2,4,nt
Cc1ccc(C(=O)N2CCN(c3ccccn3)CC2)cc1[N+](=O)[O-],1,-1,1,0,-2,nt
CC1(C(=O)NS(=O)(=O)c2ccc(F)cc2F)CCN1C(=O)C1CCCCC1 (centres undefined),nt,-5,nt,0,nt,nt
CCO[C@@H]1OC(C(=O)N2CCN(Cc3ccccc3)CC2)=C[C@H](c2coc3ccccc3c2=O)[C@H]1CCCO,-1,nt,1,8,-1,nt
Cc1ccc(C(CNS(=O)(=O)c2ccc(Cl)cc2)N2CCN(C)CC2)cc1 (centres undefined),-2,-10,0,-3,5,nt
CN(Cc1ccccc1OCCO)CC1CCCN(CCc2ccc(Cl)cc2)C1 (centres undefined),1,-7,0,58*,-1,-11
CCOc1ccc(OCC)c(NC(=O)CN(c2ccc(OC)cc2)S(=O)(=O)c2c(C)noc2C)c1,3,-8,0,57*,10,-5
Cc1ccc(/C=C2/Sc3ccc(C(=O)NCCN4CCOCC4)cc3NC2=O)cc1,-2,-2,1,32,11,nt
COc1ccccc1CNc1nc(NCc2ccc(C(C)C)cc2)c2sccc2n1,nt,25,nt,62*,nt,85*
O=C(CSc1ccc(Br)cc1)Nc1ccc(N2CCOCC2)cc1,0,0,3,19,0,nt
Fc1cccc(Cc2c(-c3ccco3)nc3ccc(Cl)cn23)c1,nt,11,nt,58*,nt,-11
CCOC(=O)c1c(CSCc2ccccc2)oc2ccc(O)c(CN(C)C)c12,0,-10,0,85*,13,36
CN(C)c1ccc(C=C2SC(=S)NC2=O)cc1,nt,8,nt,-1,2,nt
CCOc1ccc(CCNC(=O)CN2C(=O)CCSc3ccccc32)cc1OCC,0,-7,0,96*,-11,-4
SMILES,PP1 counter,NadD inh,GRK2 inh,Exocytosis inh,Beta2AR agonist,Exocytosis CP01
COc1ccc(NC(=O)c2ccccc2OCc2ccc(F)cc2)c(OC)c1,3,5,0,85*,-9,-11
O=C(c1cc(COc2c(F)cccc2F)on1)N1CCC(c2ccncc2)CC1,-2,-3,0,86*,-1,-15
NC(Cc1ccc(Cl)cc1)c1csc(Nc2ccc(C(=O)c3ccccc3)cc2)n1 (centres undefined),nt,19,nt,58*,nt,10
CCCCNC(=NCc1cccc(C(F)(F)F)c1)Nc1ccccc1,-1,-7,0,19,8,nt
COc1ccccc1C(=O)NCC1(c2ccccc2)CCCC1,0,0,0,80*,-13,-1
O=C1C=CC(=O)N1N(c1ccccc1)c1ccccc1,-3,-5,1,78*,0,104*
CCc1cc2c(CN(C)Cc3ccccc3F)cc(=O)oc2cc1O,6,-5,1,59*,8,-9
O=C(NCc1ccccn1)c1cccc(NS(=O)(=O)c2cccc(F)c2)c1,-3,-5,1,-1,-1,nt
CCOC(=O)Cn1c(=O)oc2cc(S(=O)(=O)N(C)c3ccc(OC)cc3)ccc21,1,-3,0,59*,8,-4
COc1ccc(N=Nc2ccc(N)nc2N)cc1,4,-8,0,-2,1,nt
Cc1cc(C)c2sc(N(CCCN(C)C)C(=O)c3ccc(S(=O)(=O)N4CCCc5ccccc54)cc3)nc2c1,8,0,0,58*,33,47
CCOc1ccc2nc(C)cc(Nc3cccc([N+](=O)[O-])c3)c2c1,-2,-4,0,90*,8,80*
O=S(=O)(Nc1cccc2ccccc12)c1ccccc1,-7,-5,0,-2,-3,nt
COc1ccc(S(=O)(=O)N2CCN(C(=O)/C=C/c3ccco3)CC2)cc1,nt,12,nt,-14,-7,nt
CCC(C)c1ccc(NC(=O)N2CCN(C(=O)C3CCCO3)CC2)cc1 (centres undefined),-4,1,0,-14,0,nt
Nc1ccc(-c2nc3ccc(N)cc3o2)cc1,-1,2,0,63*,-9,-3
O=C(COC(=O)c1ccc[n+]([O-])c1)Nc1c(Br)cc([N+](=O)[O-])cc1Br,1,nt,2,nt,nt,nt
COc1cc(C2c3c(-c4cc(Cl)c(C)cc4O)n[nH]c3C(=O)N2Cc2cccnc2)ccc1O (centres undefined),10,14,1,-6,-13,nt
CC(C)N1CN(c2ccccc2)C(=S)N(c2ccccc2)C1,-4,-9,0,0,4,nt
C#CCOCCOCCOCCNc1nc(N2CCN(C(=O)CCCCCCCCCCNC(=O)[C@H](CCCCN)n3cc(CCCC(=O)O)nn3)CC2)nc(N2CCN(C(=O)CCCCCCCCCCNC(=O)[C@H](CCCCN)n3cc(CCCC(=O)O)nn3)CC2)n1,1,-2,0,-4,2,nt
COc1ccc2sc(N(CCCN(C)C)C(=O)c3ccc(S(=O)(=O)N4CCc5ccccc5C4)cc3)nc2c1,7,8,0,76*,31,84*
CCCCCCCCN1C(=O)[C@H](CC(=O)NCCCOCCCC)C[C@@]2(C(=O)OC)CC(C)(C)CC=C12,nt,nt,nt,60*,nt,5
COc1cccc(CN(C)CC2CCCN(CCc3ccccc3C)C2)c1 (centres undefined),1,-8,0,57*,2,-10
COC(=O)C1=C(COc2ccccc2)NC(=O)NC1c1ccc(Cl)cc1 (centres undefined),-3,nt,0,nt,nt,nt

# From PubChem
